PubChem BioAssay (EPA / NIEHS)
The source holds several records for some structures; these can differ, active in one and inactive in another. Calls of active or inactive are those of the source. How the source made its calls: active means hit-call score of the fitted dose curve at least 0.9, where 1 is the maximum; inactive means score below 0.9.

Tests used:
[1] = ATG_E_Box_CIS: Attagene CIS-FACTORIAL HepG2 Assay for human Enhancer Box (E-box) (AID 2282936); conditions: HepG2 E-box cis-reporter transcription, actives raise or lower the signal
How it was run: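 Endogenous transcription factor activity was sensed in human HepG2 liver cells through transfected cis-promoter reporter units. After 24 h of dosing, total RNA was reverse-transcribed and reporter cDNA resolved by capillary electrophoresis.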

[2] = ATG_EGR_CIS: Attagene CIS-FACTORIAL HepG2 Assay for human Early Growth Response 1 (EGR1) (AID 2282938); conditions: HepG2 Attagene CIS-FACTORIAL EGR reporter mRNA; actives raise or lower the signal
How it was run: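 Read-out: fluorescent reporter-mRNA fragments resolved by capillary electrophoresis after RT-PCR, 24 h post-dose in transiently transfected HepG2. Endogenous transcription-factor activity reported via cis-element-regulated reporter units; gain or loss fitted relative to DMSO.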

[3] = ATG_M_19_CIS: Attagene CIS-FACTORIAL HepG2 Assay for M19 Transcription Factor (Internal Marker) (AID 2282939); conditions: HepG2 Attagene CIS-FACTORIAL M19 internal marker reporter; actives raise or lower the signal
How it was run: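 Transfect HepG2 with MRTU reporter library → dose chemical, 24 h → isolate total RNA, reverse-transcribe with oligo(dT) → PCR, 6-FAM label, HpaI cut (2 h, 37 C) → capillary electrophoresis. Bidirectional fit vs DMSO.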

[4] = ATG_Ets_CIS: Attagene CIS-FACTORIAL HepG2 Assay for human Erythroblast Transformation Specific (ETS) (AID 2282941); conditions: HepG2 ETS cis-reporter transcription, actives raise or lower the signal
How it was run: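 RT-PCR/capillary electrophoresis fluorescence read-out of reporter mRNA; HepG2 transient multi-reporter transfection; 24 h compound exposure; gain or loss of signal fitted bidirectionally relative to DMSO.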

[5] = biological target: Hepatocyte nuclear factor 3-beta (Homo sapiens) (UniProt Q9Y261); assay: ATG_FoxA2_CIS: Attagene CIS-FACTORIAL HepG2 Assay for human Forkhead box A2 (FOXA2) (AID 2282942); conditions: HepG2 cis-reporter transcription factor activity, 24 h; actives raise or lower the signal
How it was run: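 Readout: fluorescent reporter transcripts resolved by capillary electrophoresis after RT-PCR. Transiently transfected HepG2, 24 h compound exposure, endogenous TF activity at cis promoter elements. Gain or loss of signal fitted relative to DMSO.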

[6] = ATG_FoxO_CIS: Attagene CIS-FACTORIAL HepG2 Assay for human Forkhead box O (FoxO) (AID 2282943); conditions: HepG2 Attagene cis-reporter, FoxO element, mRNA; actives raise or lower the signal
How it was run: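 24 h chemical exposure, HepG2 with transient cis-MRTU transfection. RNA extraction, oligo(dT) RT, reporter-specific PCR, primer-extension labelling, HpaI digestion, CE fragment analysis; bidirectional fit, DMSO baseline.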

[7] = ATG_GATA_CIS: Attagene CIS-FACTORIAL HepG2 Assay for human GATA Binding Protein (AID 2282944); conditions: HepG2 GATA cis-element reporter, Attagene multiplex mRNA; actives raise or lower the signal
How it was run: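 Transient MRTU transfection, HepG2, 24 h compound exposure. Total RNA → oligo(dT) RT → PCR → 6-FAM primer extension → HpaI cut → CE. Bidirectional fit vs DMSO.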

[8] = ATG_GLI_CIS: Attagene CIS-FACTORIAL HepG2 Assay for human Zinc Finger Protein GLI1 (AID 2282945); conditions: HepG2, Attagene cis-factorial reporter mRNA, GLI element; actives raise or lower the signal
How it was run: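 HepG2 cells transiently transfected with cis-promoter multiplexed reporter units report endogenous transcription factor activity. After 24 h chemical exposure, reporter mRNA was quantified by RT-PCR, 6-FAM labelling, HpaI digestion and capillary electrophoresis, with bidirectional fitting against DMSO.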

[9] = biological target: Bile acid receptor (Homo sapiens) (UniProt Q96RI1); assay: ATG_IR1_CIS: Attagene CIS-FACTORIAL HepG2 Assay for human Nuclear Receptor Subfamily 1 Group H Member 4 (NR1H4), IR1 submotif (AID 2282946); conditions: IR1 reporter transcription, actives raise or lower the signal
How it was run: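 Readout: reporter transcript levels by RT-PCR with fluorescent capillary electrophoresis, from HepG2 cells transiently transfected with multiplexed cis-regulated reporters and dosed 24 h. Gain- or loss-of-signal fitted versus DMSO negative control.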

[10] = ATG_M_61_CIS: Attagene CIS-FACTORIAL HepG2 Assay for M61 Transcription Factor (Internal Marker) (AID 2282937); conditions: HepG2 Attagene CIS-FACTORIAL M61 internal marker reporter; actives raise or lower the signal
How it was run: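 Readout: fluorescent reporter mRNA fragments resolved by capillary electrophoresis after RT-PCR. Transiently transfected human HepG2 cells carried MRTU constructs reporting endogenous TF activity; 24 h chemical exposure; gain or loss of signal fitted relative to DMSO.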

Measured: AC50

Chain of Bile acid receptor (Homo sapiens) (Q96RI1 whole entry, looked up): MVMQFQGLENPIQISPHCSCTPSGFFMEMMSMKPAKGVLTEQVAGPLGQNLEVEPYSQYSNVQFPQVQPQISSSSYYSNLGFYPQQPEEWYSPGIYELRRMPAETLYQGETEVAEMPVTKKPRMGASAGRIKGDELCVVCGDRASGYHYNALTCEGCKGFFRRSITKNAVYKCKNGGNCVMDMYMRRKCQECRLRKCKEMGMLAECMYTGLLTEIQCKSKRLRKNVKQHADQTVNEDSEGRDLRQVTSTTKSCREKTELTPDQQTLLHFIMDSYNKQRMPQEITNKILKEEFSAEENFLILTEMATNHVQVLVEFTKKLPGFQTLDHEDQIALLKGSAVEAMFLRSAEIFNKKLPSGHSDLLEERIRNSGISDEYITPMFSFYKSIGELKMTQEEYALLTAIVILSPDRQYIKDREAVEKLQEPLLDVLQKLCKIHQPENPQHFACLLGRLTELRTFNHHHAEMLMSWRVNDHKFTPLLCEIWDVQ
Chain of Hepatocyte nuclear factor 3-beta (Homo sapiens) (Q9Y261 whole entry, looked up): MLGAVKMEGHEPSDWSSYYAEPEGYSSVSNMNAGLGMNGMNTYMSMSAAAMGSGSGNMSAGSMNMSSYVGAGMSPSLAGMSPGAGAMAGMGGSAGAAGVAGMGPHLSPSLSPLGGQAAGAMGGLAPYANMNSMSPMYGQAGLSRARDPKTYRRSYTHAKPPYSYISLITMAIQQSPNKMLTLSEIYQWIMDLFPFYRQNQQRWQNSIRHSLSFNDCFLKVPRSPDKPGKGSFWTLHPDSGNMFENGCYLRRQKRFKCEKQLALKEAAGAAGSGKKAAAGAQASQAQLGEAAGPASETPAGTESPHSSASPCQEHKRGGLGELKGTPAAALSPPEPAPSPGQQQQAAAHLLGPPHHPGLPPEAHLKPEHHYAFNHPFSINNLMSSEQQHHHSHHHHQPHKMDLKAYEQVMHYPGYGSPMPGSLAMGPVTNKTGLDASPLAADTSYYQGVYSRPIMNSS

CCOP(=S)(OCC)OC(Cl)C(Cl)(Cl)Cl (stereo unspecified)
not listed: [9] | [10]
inactive: all other assays above

CSC1=N[C@@](C)(c2ccccc2)C(=O)N1Nc1ccccc1
active: [2] 19.9 µM
not listed: [10]
inactive: all other assays above

CCC(=NOC/C=C/Cl)C1=C(O)CC(C2CCOCC2)CC1=O (stereo unspecified)
not listed: [9] | [10]
inactive: all other assays above

C=C(C)[C@H]1Cc2c(ccc3c2O[C@@H]2COc4cc(OC)c(OC)cc4[C@@H]2C3=O)O1
active: [7] 1.21 µM
not listed: [10]
inactive: all other assays above

CN(C)C(=O)Nc1cccc(C(F)(F)F)c1
not listed: [9] | [10]
inactive: all other assays above

CCOP(=S)(OCC)SCCSCC
not listed: [9]
inactive: all other assays above

CC(COc1ccc(Oc2ccccc2)cc1)Oc1ccccn1 (stereo unspecified)
active: [2] 13.2 µM
inactive: all other assays above

CCOP(=O)(OCC)Oc1cc(C)nc(C(C)C)n1
not listed: [10]
inactive: all other assays above

CCOP(=S)(OCC)Oc1ccc([N+](=O)[O-])cc1
not listed: [9] | [10]
inactive: all other assays above

C[N+]1(C)CCCCC1
not listed: [9]
inactive: all other assays above

C[Si](Cn1cncn1)(c1ccc(F)cc1)c1ccc(F)cc1
active: [1] 83.2 µM | [2] 50 µM | [9] 69 µM
not listed: [10]
inactive: all other assays above

CC1=NNC(=O)N(/N=C/c2cccnc2)C1
not listed: [9]
inactive: all other assays above

CC1(C(=O)Nc2ccc(O)c(Cl)c2Cl)CCCCC1
active: [2] 32.2 µM
inactive: all other assays above

S=C1NCCN1
not listed: [9] | [10]
inactive: all other assays above

Cc1nn(-c2cc(NS(C)(=O)=O)c(Cl)cc2Cl)c(=O)n1C(F)F
not listed: [1] | [9]
inactive: all other assays above

O=[N+]([O-])c1cc(C(F)(F)F)c(Cl)c([N+](=O)[O-])c1Nc1ncc(C(F)(F)F)cc1Cl
inactive: [10] | [2] | [3] | [4] | [5] | [6] | [7] | [8] | [9]
active: [5] 20 µM | [9] 12.9 µM

CCc1cccc(C)c1N(C(=O)CCl)C(C)COC (stereo unspecified)
not listed: [9]
inactive: all other assays above

CCCCOC(=O)[C@@H](C)Oc1ccc(Oc2ccc(C#N)cc2F)cc1
not listed: [9]
inactive: all other assays above

COP(=O)(OC)SCn1c(=O)oc2cc(Cl)cnc21
not listed: [9]
inactive: all other assays above

FC(F)C(F)(F)OCC(Cn1cncn1)c1ccc(Cl)cc1Cl (stereo unspecified)
active: [2] 50 µM | [5] 50 µM
not listed: [10]
inactive: all other assays above

CC(C)=CC1C(C(=O)OCN2C(=O)C3=C(CCCC3)C2=O)C1(C)C (stereo unspecified)
active: [2] 62.1 µM
not listed: [9] | [10]
inactive: all other assays above

Cc1cc(C2CC2)nc(Nc2ccccc2)n1
active: [2] 50 µM | [5] 33 µM | [6] 50 µM
not listed: [10]
inactive: all other assays above

CSc1nnc(C(C)(C)C)c(=O)n1N
not listed: [10]
inactive: all other assays above

Cc1ccn2nc(S(=O)(=O)Nc3c(F)cccc3F)nc2n1
inactive: all assays above

CCc1cnc(C2=NC(C)(C(C)C)C(=O)N2)c(C(=O)O)c1 (stereo unspecified)
not listed: [9] | [10]
inactive: all other assays above

CC(C)[C@H](C(=O)O[C@H](C#N)c1cccc(Oc2ccccc2)c1)c1ccc(Cl)cc1
not listed: [9]
inactive: all other assays above

CSc1nc(NC(C)C)nc(NC(C)C)n1
not listed: [9] | [10]
inactive: all other assays above

CCOP(=S)(OCC)Oc1ccc2c(C)c(Cl)c(=O)oc2c1
not listed: [9] | [10]
inactive: all other assays above

COP(=O)(NC(C)=O)SC (stereo unspecified)
not listed: [9] | [10]
inactive: all other assays above

CCCCN(CC)c1c([N+](=O)[O-])cc(C(F)(F)F)cc1[N+](=O)[O-]
not listed: [9] | [10]
inactive: all other assays above

CCC(=O)Nc1ccc(Cl)c(Cl)c1
not listed: [1] | [9]
inactive: all other assays above

CCCOCC(=Nc1ccc(Cl)cc1C(F)(F)F)n1ccnc1
inactive: all assays above

COc1cc(OC)nc(Sc2cccc(Cl)c2C(=O)O)n1
not listed: [9] | [10]
inactive: all other assays above

CCCOc1nn(C(=O)NS(=O)(=O)c2ccccc2C(=O)OC)c(=O)n1C
not listed: [9] | [10]
inactive: all other assays above

N#CSCSC#N
not listed: [10]
inactive: all other assays above

CNc1cnn(-c2cccc(C(F)(F)F)c2)c(=O)c1Cl
not listed: [1] | [10]
inactive: all other assays above

CCOC(=O)CC(SP(=O)(OC)OC)C(=O)OCC (stereo unspecified)
not listed: [1] | [10]
inactive: all other assays above

CC(C1CC1)C(O)(Cn1cncn1)c1ccc(Cl)cc1 (stereo unspecified)
not listed: [1] | [9] | [10]
inactive: all other assays above

O=c1ccc(=O)[nH][nH]1
not listed: [1]
inactive: all other assays above

COc1ccc(C(=CC(=O)N2CCOCC2)c2ccc(Cl)cc2)cc1OC
active: [2] 28.4 µM | [4] 23.2 µM
not listed: [1] | [10]
inactive: all other assays above

CCCCSP(=O)(SCCCC)SCCCC
active: [7] 81.2 µM | [8] 79.8 µM
not listed: [1] | [10]
inactive: all other assays above

CN(C)[C@@H]1C(=O)C(C(N)=O)=C(O)[C@@]2(O)C(=O)C3=C(O)c4c(O)cccc4[C@@](C)(O)[C@H]3[C@H](O)[C@@H]12
not listed: [1] | [9] | [10]
inactive: all other assays above

CN1COCN(Cc2cnc(Cl)s2)C1=N[N+](=O)[O-]
not listed: [1] | [10]
inactive: all other assays above

CCc1cccc(CC)c1N(COC)C(=O)CCl
not listed: [1]
inactive: all other assays above

CN(C)NC(=O)CCC(=O)O
not listed: [1] | [9]
inactive: all other assays above

CNC(=O)ON=C(SC)C(=O)N(C)C
not listed: [1] | [9] | [10]
inactive: all other assays above

CNC(=O)Oc1cccc2c1OC(C)(C)O2
active: [4] 75.9 µM
not listed: [1] | [10]
inactive: all other assays above
